Several values for one entry are separate records, joined by “and”; a condition that tells them apart may be missing. Identical values can stand only once. This is part of a sample that, as a whole, favours compounds with a hit. Of some 79,000 tested, about 15% had one in any assay. Activity calls are given as the source filed them. No stated cut-off is given here; in the data, active means growth inhibition above about 70%; inactive means the rest.
What was measured:
[1] = NCI Yeast Anticancer Drug Screen. Data for the rad50 strain (AID 155);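 further: 0% = growth of vehicle-only cultures of the same strain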; conditions: S. cerevisiae rad50 strain growth inhibition, stronger effect = higher value
How it was run: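 DNA repair mutant yeast, compound exposure, growth read-out; inhibition is taken relative to vehicle.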

[2] = NCI Yeast Anticancer Drug Screen. Data for the sgs1 mgt1 strain (AID 161);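 further: 0% = growth of cultures given vehicle only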; conditions: S. cerevisiae sgs1 mgt1 strain, stronger effect = higher value
How it was run: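 Compounds are added to genetically altered yeast, and growth is compared with cultures given vehicle alone to give percent inhibition.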

[3] = NCI Yeast Anticancer Drug Screen. Data for the cln2 rad14 strain (AID 165);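 further: 0% = growth equal to vehicle treated cultures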; conditions: S. cerevisiae cln2 rad14 strain, stronger effect = higher value
How it was run: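 Readout is yeast growth inhibition versus vehicle-treated controls, using a strain with cln2 and rad14 alterations exposed to compound.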

[4] = NCI Yeast Anticancer Drug Screen. Data for the bub3 strain (AID 167); conditions: S. cerevisiae bub3 mutant strain, stronger effect = higher value
How it was run: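 In this screen, a yeast mutant lacking normal mitotic checkpoint function is challenged with compound. Relative growth versus vehicle gives the inhibition value.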

[5] = NCI Yeast Anticancer Drug Screen. Data for the mlh1 rad18 strain (AID 175); conditions: S. cerevisiae mlh1 rad18 strain growth inhibition, stronger effect = higher value
How it was run: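 Genetically defined yeast (DNA repair-deficient) exposed to compounds; growth inhibition determined relative to vehicle.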

[6] = NCI Yeast Anticancer Drug Screen. Data for the mec2-1 strain (AID 157); conditions: S. cerevisiae mec2-1 strain, stronger effect = higher value
How it was run: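 Mutant yeast (mec2-1) grown with compound; growth inhibition relative to vehicle control reported.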

[7] = at 5.0 µM (retest, dose inferred, filed as 0.5)
[8] = at 50.0 µM (retest, dose inferred, filed as 5.0)

Measured: growth inhibition

CCCCCCCCCCCCCCCCCC(=O)OCC(O)COC(=O)CCCCCCCCCCCCCCCCC
inactive: [1]; [7] -2% | [1]; [8] -5% | [1]; at 50.0 µM -7.45% | [2]; [7] -3% | [2]; [8] -21% | [2]; at 50.0 µM -8.65% | [3]; [7] 0% | [3]; [8] -13% | [3]; at 50.0 µM 38.4% | [4]; [7] 4% | [4]; [8] 0% | [4]; at 50.0 µM 45.5% | [5]; [7] 2% | [5]; [8] -1% | [5]; at 50.0 µM 2.55%

CS(=O)(=O)c1nc(Cl)c(Cl)c(C#N)c1Cl
inactive: [2]; [7] 66% | [3]; [7] 23%
active: [6]; [7] 76% | [6]; [8] 99% | [6]; at 50.0 µM 98.9% | [2]; [8] 99% | [2]; at 50.0 µM 99.2% | [3]; [8] 99% | [3]; at 50.0 µM 84.5% | [4]; [7] 88% | [4]; [8] 99% | [4]; at 50.0 µM 99.2% | [5]; [7] 85% | [5]; [8] 99% | [5]; at 50.0 µM 99%

CC1=CC(O)C2CC1C2(C)C (centres undefined)
inactive: [1]; at 50.0 µM 12.1% and 3.35% and 3.95% | [6]; at 50.0 µM -24.1% and -1.15% and -0.85% | [2]; at 50.0 µM -12.6% and 3.35% and -8.95% | [3]; at 50.0 µM 3.25% and -9% and -2.6% | [4]; at 50.0 µM -6.5% and -10.9% and 2.05% | [5]; at 50.0 µM -8.1% and 0.55% and 8.15%

CC(=O)c1c2c(cc3c1CC1(C3)Cc3ccc4c(c3C1=O)CCC4)CCC2 (centres undefined)
inactive: [6]; [7] 7% | [6]; [8] 5% | [6]; at 50.0 µM 17.2% | [2]; [7] 18% | [2]; [8] 7% | [2]; at 50.0 µM 5.75% | [3]; [7] 15% | [3]; [8] 16% | [3]; at 50.0 µM 6.8% | [4]; [7] 12% | [4]; [8] 39% | [4]; at 50.0 µM 55.2% | [5]; [7] 7% | [5]; [8] 6% | [5]; at 50.0 µM 36.4%

CCOCCC(=O)NNc1ccccc1
inactive: [1]; [7] 7% | [1]; [8] 43% | [1]; at 50.0 µM 26.2% | [2]; [7] 6% | [2]; [8] 41% | [2]; at 50.0 µM 42.2% | [3]; [7] 5% | [3]; [8] 56% | [3]; at 50.0 µM 56.8% | [4]; [7] 8% | [4]; at 50.0 µM 42.9% | [5]; [7] 19% | [5]; at 50.0 µM 58%
active: [4]; [8] 83% | [5]; [8] 80%

CCN(CC)CCCNc1c(O)cc(C)c2sc3ccccc3c(=O)c12
inactive: [1]; [7] 17% | [2]; [7] 4% | [3]; [7] 12% | [4]; [7] 14% | [5]; [7] 6%
active: [1]; [8] 98% | [1]; at 50.0 µM 98.7% | [2]; [8] 99% | [2]; at 50.0 µM 99% | [3]; [8] 96% | [3]; at 50.0 µM 98.3% | [4]; [8] 95% | [4]; at 50.0 µM 98.4% | [5]; [8] 98% | [5]; at 50.0 µM 98.8%

CC1(C)CC([P+](c2ccccc2)(c2ccccc2)c2ccccc2)=NN1
inactive: [6]; [7] 41% | [2]; [7] 60% | [3]; [7] 48% | [3]; at 50.0 µM 46% | [5]; [7] 56%
active: [6]; [8] 84% | [6]; at 50.0 µM 77.5% | [2]; [8] 89% | [2]; at 50.0 µM 79.5% | [3]; [8] 81% | [4]; [7] 71% | [4]; [8] 91% | [4]; at 50.0 µM 83.5% | [5]; [8] 83% | [5]; at 50.0 µM 79.5%

Nc1nccc(NCCCCCCNc2ccnc(N)n2)n1
inactive: [6]; [7] 13% | [6]; [8] 19% | [6]; at 50.0 µM 41.6% | [2]; [7] 8% | [2]; [8] 36% | [3]; [7] 17% | [3]; [8] 21% | [3]; at 50.0 µM 52% | [4]; [7] 9% | [4]; [8] 33% | [4]; at 50.0 µM 48% | [5]; [7] 17% | [5]; [8] 60% | [5]; at 50.0 µM 57.2%
active: [2]; at 50.0 µM 80%

COc1ccc(C(=O)Oc2c(Br)cc(Br)cc2Br)cc1
active: [4]; at 50.0 µM 87.8%
inactive: [6]; [7] 3% | [6]; [8] -3% | [6]; at 50.0 µM 12.7% | [2]; [7] 8% | [2]; [8] 10% | [2]; at 50.0 µM 1.9% | [3]; [7] -1% | [3]; [8] -30% | [3]; at 50.0 µM -6.5% | [4]; [7] 7% | [4]; [8] 5% | [5]; [7] 1% | [5]; [8] 2% | [5]; at 50.0 µM 7.75%

O=C(CSC1=NNC2(C(=O)N1)c1ccccc1-c1ccccc12)NC(=S)Nc1ccccc1
inactive: [1]; [7] -3% | [2]; [7] -7% | [3]; [7] -8% | [4]; [7] -16% | [5]; [7] -24%
active: [1]; [8] 95% | [1]; at 50.0 µM 96.2% | [2]; [8] 96% | [2]; at 50.0 µM 98% | [3]; [8] 86% | [3]; at 50.0 µM 96.4% | [4]; [8] 94% | [4]; at 50.0 µM 97.5% | [5]; [8] 95% | [5]; at 50.0 µM 97%

CCN(CC)CCOc1ccc(-c2nc3cc(Cl)ccc3s2)cc1
inactive: [6]; [7] 54% | [6]; at 50.0 µM 35.8% | [2]; [7] 23% | [3]; [7] 31% | [3]; at 50.0 µM 48% | [4]; [7] 61% | [5]; [7] 39%
active: [6]; [8] 86% | [2]; [8] 91% | [2]; at 50.0 µM 91% | [3]; [8] 84% | [4]; [8] 90% | [4]; at 50.0 µM 85.7% | [5]; [8] 82% | [5]; at 50.0 µM 83.3%

Cc1cc(I)cc(I)c1O
inactive: [1]; [7] 8% | [1]; [8] 55% | [6]; [7] 2% | [6]; [8] 34% | [3]; [7] 4% | [3]; [8] 4% | [3]; at 50.0 µM -7.85% | [4]; [7] 1% | [4]; [8] 33% | [4]; at 50.0 µM 67.3% | [5]; [7] 10% | [5]; [8] 62%
active: [1]; at 50.0 µM 75.5% | [6]; at 50.0 µM 80.7% | [5]; at 50.0 µM 86.3%

CC(=O)OC1CCC2(C)C3CCC4(C)C(C(C)CCCC(C)C)CCC4C3CCC23OC13C (centres undefined)
active: [2]; at 50.0 µM 72.7%
inactive: [1]; [7] 2% | [1]; [8] 12% | [1]; at 50.0 µM 31.9% | [2]; [7] -5% | [2]; [8] 52% | [3]; [7] -3% | [3]; [8] 6% | [3]; at 50.0 µM -19.2% | [4]; [7] -3% | [4]; [8] -4% | [4]; at 50.0 µM -8.05% | [5]; [7] 24% | [5]; [8] 59% | [5]; at 50.0 µM 35.7%

Cc1c(N)cc(I)cc1[N+](=O)[O-]
inactive: [1]; [7] 2% | [1]; [8] 12% | [1]; at 50.0 µM -4.65% | [2]; [7] 0% | [2]; [8] 63% | [2]; at 50.0 µM 12.8% | [3]; [7] 6% | [3]; [8] -11% | [3]; at 50.0 µM -32.7% | [4]; [7] -8% | [4]; [8] 2% | [4]; at 50.0 µM 56.8% | [5]; [7] -5% | [5]; [8] 10% | [5]; at 50.0 µM 13.8%

COc1cc(/C=C/C(C)=O)ccc1O
inactive: [1]; at 50.0 µM 18.1% and 35.2% and 5.45% | [6]; at 50.0 µM -10.4% and 9.95% and -15.9% | [2]; at 50.0 µM -6.5% and 21.9% and -16.1% | [3]; at 50.0 µM -17.4% and -22.3% and -1.45% | [4]; at 50.0 µM 1.7% and 3.35% and 4.4% | [5]; at 50.0 µM -4.85% and 23.2% and -20.9%

CCN(CC)C(=O)C1(OC(C)=O)CCCCC1
inactive: [6]; [7] -21% | [6]; [8] -1% | [6]; at 50.0 µM -5.65% | [3]; [7] 3% | [3]; [8] 0% | [3]; at 50.0 µM 36.8% | [4]; [7] -6% | [4]; [8] -2% | [4]; at 50.0 µM 2.1% | [5]; [7] 1% | [5]; [8] 0% | [5]; at 50.0 µM -80.8%

COc1cccc2c1C(=O)c1c(O)c(COC3CC(N)C(O)C(C)O3)cc(O)c1C2=O (centres undefined)
inactive: [6]; [7] 14% | [2]; [7] 13% | [3]; [7] 3% | [3]; [8] 42% | [3]; at 50.0 µM 50.6% | [4]; [7] 7% | [4]; [8] 40% | [5]; [7] 12% | [5]; [8] 53%
active: [6]; [8] 96% | [6]; at 50.0 µM 73% | [2]; [8] 80% | [2]; at 50.0 µM 99.3% | [4]; at 50.0 µM 98% | [5]; at 50.0 µM 98.3%

C[N+](C)(C)CCC(=O)c1ccco1
inactive: [1]; [7] 7% | [6]; [7] 16% | [3]; [7] 8% | [4]; [7] 7% | [5]; [7] 4%
active: [1]; [8] 99% | [1]; at 50.0 µM 99.5% | [6]; [8] 100% | [6]; at 50.0 µM 99.7% | [3]; [8] 99% | [3]; at 50.0 µM 96% | [4]; [8] 99% | [4]; at 50.0 µM 99.7% | [5]; [8] 99% | [5]; at 50.0 µM 99.2%

S=C(N/N=C(/c1ccccc1)c1ccccn1)Nc1cccc(Cl)c1
inactive: [1]; [7] 48% | [1]; at 50.0 µM 2.05% | [2]; [7] 24% | [2]; at 50.0 µM 41.6% | [3]; [7] 25% | [3]; at 50.0 µM 17.6% | [4]; [7] 40% | [4]; at 50.0 µM 20.1% | [5]; [7] 36% | [5]; at 50.0 µM 26.1%
active: [1]; [8] 88% | [2]; [8] 88% | [3]; [8] 88% | [4]; [8] 85% | [5]; [8] 89%

Source: PubChem BioAssay (NCI)
